The supplement of paper PMC10849652
Of roughly 7,900 targets only a part is listed; those with a hit were picked by preference. About 0.6% of all pairs of compound and target were hits.

Compound: CC1=C(SC2=C1C(=N[C@H](C3=NN=C(N32)C)CC(=O)N)C4=CC=C(C=C4)Cl)C
Experiment: log2 fold change, soluble protein after heating vs DMSO (PISA); higher = thermal stabilisation; K562 cells, 10 uM, 30 min; active = over 0.2 and 3.5 SD of the protein, either way, in both replicates (recomputed)
In short: (§1)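 K562 cells at 2×10^6 cells/mL were exposed to 10 μM compound for 30 min, then aliquots were heated for 3 min across 48°C-58°C, pooled, and extracted in PBS containing 0.5% NP-40 at 4°C. The supernatant after 21,000xg for 90 min was taken as soluble protein and measured by TMTpro 16plex LC-MS/MS with channel sums equalised. Thermal stability is reported relative to control samples, with values from duplicates. Fold changes are given on a log2 scale.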

UniProt P33121, sequence (P33121 whole entry, looked up): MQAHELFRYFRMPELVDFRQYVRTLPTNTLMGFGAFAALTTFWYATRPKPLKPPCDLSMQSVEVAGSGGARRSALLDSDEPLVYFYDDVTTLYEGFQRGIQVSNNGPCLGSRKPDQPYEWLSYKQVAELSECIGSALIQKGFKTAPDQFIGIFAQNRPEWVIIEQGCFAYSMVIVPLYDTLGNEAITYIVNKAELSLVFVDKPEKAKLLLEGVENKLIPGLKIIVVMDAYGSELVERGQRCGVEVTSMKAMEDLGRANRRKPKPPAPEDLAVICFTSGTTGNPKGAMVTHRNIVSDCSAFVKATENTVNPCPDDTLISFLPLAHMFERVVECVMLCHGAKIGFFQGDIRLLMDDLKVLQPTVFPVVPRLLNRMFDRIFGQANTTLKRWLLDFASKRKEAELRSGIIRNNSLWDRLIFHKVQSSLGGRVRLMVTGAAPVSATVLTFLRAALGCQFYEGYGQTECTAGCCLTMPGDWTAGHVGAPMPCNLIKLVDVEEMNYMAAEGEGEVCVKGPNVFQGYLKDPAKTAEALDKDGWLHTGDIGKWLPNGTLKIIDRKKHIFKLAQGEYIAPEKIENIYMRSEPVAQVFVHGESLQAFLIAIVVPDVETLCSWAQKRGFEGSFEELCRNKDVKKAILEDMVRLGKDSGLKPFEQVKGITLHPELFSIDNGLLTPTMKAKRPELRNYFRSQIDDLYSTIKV
UniProt Q10589, sequence (Q10589 whole entry, looked up): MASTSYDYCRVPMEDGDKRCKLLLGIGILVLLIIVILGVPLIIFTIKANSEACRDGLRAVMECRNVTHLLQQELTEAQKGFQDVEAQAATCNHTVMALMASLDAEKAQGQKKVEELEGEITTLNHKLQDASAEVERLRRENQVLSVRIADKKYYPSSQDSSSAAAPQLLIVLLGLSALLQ
UniProt P31749, sequence (P31749 whole entry, looked up): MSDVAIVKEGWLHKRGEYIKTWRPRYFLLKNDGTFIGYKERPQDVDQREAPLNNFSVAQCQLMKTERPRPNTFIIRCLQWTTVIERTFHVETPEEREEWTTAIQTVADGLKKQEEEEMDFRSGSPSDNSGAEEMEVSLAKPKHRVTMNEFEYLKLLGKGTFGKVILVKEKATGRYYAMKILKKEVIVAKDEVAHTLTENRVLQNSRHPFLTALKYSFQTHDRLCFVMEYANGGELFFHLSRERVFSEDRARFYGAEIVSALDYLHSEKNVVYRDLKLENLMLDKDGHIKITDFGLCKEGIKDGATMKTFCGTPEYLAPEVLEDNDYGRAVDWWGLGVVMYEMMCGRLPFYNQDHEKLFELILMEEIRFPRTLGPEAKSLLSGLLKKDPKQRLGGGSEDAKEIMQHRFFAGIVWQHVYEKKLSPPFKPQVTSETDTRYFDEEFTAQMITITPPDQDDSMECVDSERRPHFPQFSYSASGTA
UniProt P35611, sequence (P35611 whole entry, looked up): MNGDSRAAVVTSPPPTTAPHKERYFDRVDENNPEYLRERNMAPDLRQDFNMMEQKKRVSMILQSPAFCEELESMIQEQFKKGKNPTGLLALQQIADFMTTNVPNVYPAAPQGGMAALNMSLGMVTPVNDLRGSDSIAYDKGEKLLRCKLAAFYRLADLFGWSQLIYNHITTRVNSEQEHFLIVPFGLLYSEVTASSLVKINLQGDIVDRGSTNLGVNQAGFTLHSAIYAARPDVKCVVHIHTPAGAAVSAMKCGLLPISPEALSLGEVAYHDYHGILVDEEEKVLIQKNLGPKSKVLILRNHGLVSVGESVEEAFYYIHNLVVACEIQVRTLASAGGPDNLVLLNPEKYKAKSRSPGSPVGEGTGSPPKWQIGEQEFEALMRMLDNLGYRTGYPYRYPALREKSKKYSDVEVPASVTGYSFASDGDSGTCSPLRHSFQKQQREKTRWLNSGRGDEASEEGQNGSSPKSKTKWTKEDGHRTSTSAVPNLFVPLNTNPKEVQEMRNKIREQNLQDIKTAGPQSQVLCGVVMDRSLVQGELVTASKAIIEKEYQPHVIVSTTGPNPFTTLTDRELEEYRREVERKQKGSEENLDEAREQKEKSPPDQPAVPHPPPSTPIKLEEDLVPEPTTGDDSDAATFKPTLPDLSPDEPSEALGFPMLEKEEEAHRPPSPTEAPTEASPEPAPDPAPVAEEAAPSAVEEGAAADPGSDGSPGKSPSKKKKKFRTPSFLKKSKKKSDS
UniProt P31751, sequence (P31751 whole entry, looked up): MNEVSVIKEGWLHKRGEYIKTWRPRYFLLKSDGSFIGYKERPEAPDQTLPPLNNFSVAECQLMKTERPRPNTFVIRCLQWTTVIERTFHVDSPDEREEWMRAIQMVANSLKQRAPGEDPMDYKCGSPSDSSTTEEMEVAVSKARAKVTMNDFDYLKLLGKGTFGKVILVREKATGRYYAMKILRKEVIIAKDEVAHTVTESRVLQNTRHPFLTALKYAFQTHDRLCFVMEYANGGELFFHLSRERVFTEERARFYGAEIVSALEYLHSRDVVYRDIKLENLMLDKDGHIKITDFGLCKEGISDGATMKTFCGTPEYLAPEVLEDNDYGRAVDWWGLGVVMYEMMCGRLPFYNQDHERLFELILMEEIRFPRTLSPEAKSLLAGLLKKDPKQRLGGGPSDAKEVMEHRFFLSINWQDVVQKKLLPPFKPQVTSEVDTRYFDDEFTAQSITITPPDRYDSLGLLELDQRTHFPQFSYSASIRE
UniProt P49189, sequence (P49189 whole entry, looked up): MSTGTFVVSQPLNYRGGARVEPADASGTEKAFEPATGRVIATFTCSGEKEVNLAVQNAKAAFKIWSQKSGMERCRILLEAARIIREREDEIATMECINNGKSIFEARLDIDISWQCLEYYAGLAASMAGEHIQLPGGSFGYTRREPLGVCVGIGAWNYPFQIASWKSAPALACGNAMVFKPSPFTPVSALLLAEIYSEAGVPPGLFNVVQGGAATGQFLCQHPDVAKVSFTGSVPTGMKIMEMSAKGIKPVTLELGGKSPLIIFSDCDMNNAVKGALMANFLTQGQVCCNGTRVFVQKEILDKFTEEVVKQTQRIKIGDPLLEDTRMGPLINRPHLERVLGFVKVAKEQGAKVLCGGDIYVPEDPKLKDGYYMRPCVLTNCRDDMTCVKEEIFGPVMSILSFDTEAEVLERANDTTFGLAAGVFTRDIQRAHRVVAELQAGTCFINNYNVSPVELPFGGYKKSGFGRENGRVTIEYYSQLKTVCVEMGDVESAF
UniProt Q9UKG1, sequence (Q9UKG1 whole entry, looked up): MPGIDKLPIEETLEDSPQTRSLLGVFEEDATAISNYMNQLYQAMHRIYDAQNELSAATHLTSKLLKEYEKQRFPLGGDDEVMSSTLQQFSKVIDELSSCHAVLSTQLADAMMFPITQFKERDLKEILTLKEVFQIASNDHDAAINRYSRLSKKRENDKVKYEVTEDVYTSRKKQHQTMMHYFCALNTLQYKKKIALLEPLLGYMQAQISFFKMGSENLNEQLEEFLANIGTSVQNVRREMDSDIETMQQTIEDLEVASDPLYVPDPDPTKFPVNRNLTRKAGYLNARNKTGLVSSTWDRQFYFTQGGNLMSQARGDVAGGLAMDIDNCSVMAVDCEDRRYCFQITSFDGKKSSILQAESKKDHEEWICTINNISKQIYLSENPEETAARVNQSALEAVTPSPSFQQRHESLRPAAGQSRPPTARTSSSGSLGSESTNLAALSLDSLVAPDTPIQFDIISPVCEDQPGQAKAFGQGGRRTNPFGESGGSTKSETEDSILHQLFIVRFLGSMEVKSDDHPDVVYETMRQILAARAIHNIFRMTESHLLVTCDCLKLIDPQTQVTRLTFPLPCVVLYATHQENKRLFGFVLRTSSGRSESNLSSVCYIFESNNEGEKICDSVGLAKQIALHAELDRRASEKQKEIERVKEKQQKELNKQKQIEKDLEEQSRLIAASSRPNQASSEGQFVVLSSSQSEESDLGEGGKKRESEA
UniProt P24666, sequence (P24666 whole entry, looked up): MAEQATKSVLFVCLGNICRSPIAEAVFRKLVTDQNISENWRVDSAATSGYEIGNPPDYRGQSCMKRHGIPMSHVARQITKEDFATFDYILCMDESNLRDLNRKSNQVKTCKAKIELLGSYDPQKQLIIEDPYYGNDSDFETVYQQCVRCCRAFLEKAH
UniProt P21283, sequence (P21283 whole entry, looked up): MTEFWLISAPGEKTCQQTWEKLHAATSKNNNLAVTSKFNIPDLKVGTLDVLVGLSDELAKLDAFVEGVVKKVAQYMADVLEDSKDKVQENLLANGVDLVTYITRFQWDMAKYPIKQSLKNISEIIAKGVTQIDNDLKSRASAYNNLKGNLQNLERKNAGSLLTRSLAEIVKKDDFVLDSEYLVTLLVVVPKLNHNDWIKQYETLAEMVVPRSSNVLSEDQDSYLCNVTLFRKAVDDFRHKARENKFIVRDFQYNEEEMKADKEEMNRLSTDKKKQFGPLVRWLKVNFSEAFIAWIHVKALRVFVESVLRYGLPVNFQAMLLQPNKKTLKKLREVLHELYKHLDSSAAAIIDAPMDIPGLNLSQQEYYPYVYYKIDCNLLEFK
UniProt O95433, sequence (O95433 whole entry, looked up): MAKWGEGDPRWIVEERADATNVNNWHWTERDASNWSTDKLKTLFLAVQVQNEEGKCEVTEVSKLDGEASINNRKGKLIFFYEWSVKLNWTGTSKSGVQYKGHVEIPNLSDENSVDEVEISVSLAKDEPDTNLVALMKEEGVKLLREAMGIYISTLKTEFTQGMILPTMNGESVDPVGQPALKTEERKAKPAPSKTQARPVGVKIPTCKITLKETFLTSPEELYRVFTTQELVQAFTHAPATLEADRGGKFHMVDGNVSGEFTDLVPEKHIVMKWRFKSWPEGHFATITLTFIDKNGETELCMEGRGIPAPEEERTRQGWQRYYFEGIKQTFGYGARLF
UniProt Q8WUW1, sequence (Q8WUW1 whole entry, looked up): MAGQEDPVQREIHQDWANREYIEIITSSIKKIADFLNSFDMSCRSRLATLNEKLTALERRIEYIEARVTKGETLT
UniProt P18085, sequence (P18085 whole entry, looked up): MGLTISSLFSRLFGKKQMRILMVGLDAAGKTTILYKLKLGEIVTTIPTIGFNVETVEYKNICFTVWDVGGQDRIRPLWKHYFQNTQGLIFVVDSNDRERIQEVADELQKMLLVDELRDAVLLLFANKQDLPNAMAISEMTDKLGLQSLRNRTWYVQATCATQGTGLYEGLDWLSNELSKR

| Target | log2 fold change |
| --- | --- |
| ACP1 isoform 2 (UniProt P24666) | -0.028 (inactive) |
| APPL1 (UniProt Q9UKG1) | 0.122 (inactive) |
| ACSL1 (UniProt P33121) | 0.043 (inactive) |
| AKT2 (UniProt P31751) | 0.055 (inactive) |
| AHSA1 (UniProt O95433) | 0.063 (inactive) |
| APOB (UniProt P04114) | 0.028 (inactive) |
| AUH (UniProt Q13825) | 0.065 (inactive) |
| BST2 (UniProt Q10589) | 0.019 (inactive) |
| ATP6V1C1 (UniProt P21283) | 0.004 (inactive) |
| ALDH9A1 (UniProt P49189) | -0.193 (inactive) |
| AAMP (UniProt Q13685) | -0.013 (inactive) |
| ADD1 isoform 3 (UniProt P35611) | -0.003 (inactive) |
| AKT1 (UniProt P31749) | 0.018 (inactive) |

Compound: CC1=C2C(=CC=C1)N=C(N(C2=O)C3=CC=CC=C3C)CN4C=NC5=C(N=CN=C54)N
Experiment: as above
In short: as §1

| Target | log2 fold change |
| --- | --- |
| ARL2BP (UniProt Q9Y2Y0) | 0.14 (inactive) |
| BRD2 isoform 2 (UniProt P25440) | 0.092 (inactive) |
| ATIC (UniProt P31939) | 0.073 (inactive) |
| AIP (UniProt O00170) | 0.042 (inactive) |
| ATP6V1H (UniProt Q9UI12) | 0.029 (inactive) |
| ATG4B isoform 2 (UniProt Q9Y4P1) | 0.166 (inactive) |
| ACP2 (UniProt P11117) | 0.008 (inactive) |
| BRIP1 (UniProt Q9BX63) | 0 (inactive) |
| ARF4 (UniProt P18085) | 0.053 (inactive) |
| AGO1 (UniProt Q9UL18) | -0.114 (inactive) |
| AGRN (UniProt O00468) | 0.043 (inactive) |
| APOH (UniProt P02749) | 0.073 (inactive) |
| ATF1 (UniProt P18846) | -0.001 (inactive) |
| ADH5 (UniProt P11766) | 0.025 (inactive) |
| BRK1 isoform 2 (UniProt Q8WUW1) | 0.025 (inactive) |
| AP2B1 isoform 2 (UniProt P63010) | -0.016 (inactive) |
| BSCL2 isoform 4 (UniProt Q96G97) | -0.084 (inactive) |
| AKR1C2 (UniProt P52895) | 0.086 (inactive) |

| Target | log2 fold change |
| --- | --- |
| AP2A2 isoform 2 (UniProt O94973) | 0.04 (inactive) |
| ACBD6 (UniProt Q9BR61) | 0.1 (inactive) |
| ANXA5 (UniProt P08758) | 0.024 (inactive) |
| ALDH9A1 isoform 3 (UniProt P49189) | 0.019 (inactive) |
| ATP1A4 (UniProt Q13733) | 0.035 (inactive) |
| ACP1 isoform 2 (UniProt P24666) | 0.004 (inactive) |
| APPL1 (UniProt Q9UKG1) | 0.086 (inactive) |
| ACSL1 (UniProt P33121) | 0.064 (inactive) |
| AKT2 (UniProt P31751) | 0.061 (inactive) |
| AHSA1 (UniProt O95433) | 0.015 (inactive) |
| APOB (UniProt P04114) | 0.055 (inactive) |
| AUH (UniProt Q13825) | -0.116 (inactive) |
| BST2 (UniProt Q10589) | -0.012 (inactive) |
| ATP6V1C1 (UniProt P21283) | 0.05 (inactive) |
| ALDH9A1 (UniProt P49189) | 0.03 (inactive) |
| AAMP (UniProt Q13685) | 0.014 (inactive) |
| ADD1 isoform 3 (UniProt P35611) | 0 (inactive) |
| AKT1 (UniProt P31749) | 0.034 (inactive) |

Compound: Cc1sc2c(c1C)C(c1ccc(Cl)cc1)=N[C@@H](CC(=O)OC(C)(C)C)c1nnc(C)n1-2
Experiment: as above
In short: as §1

| Target | log2 fold change |
| --- | --- |
| ARL2BP (UniProt Q9Y2Y0) | 0.069 (inactive) |
| BRD2 isoform 2 (UniProt P25440) | 2.33 (active) |
| ATIC (UniProt P31939) | -0.041 (inactive) |
| AIP (UniProt O00170) | -0.004 (inactive) |
| ATP6V1H (UniProt Q9UI12) | -0.019 (inactive) |
| ATG4B isoform 2 (UniProt Q9Y4P1) | 0.188 (inactive) |
| ACP2 (UniProt P11117) | -0.023 (inactive) |
| BRIP1 (UniProt Q9BX63) | -0.042 (inactive) |
| ARF4 (UniProt P18085) | -0.082 (inactive) |
| AGO1 (UniProt Q9UL18) | -0.016 (inactive) |
| AGRN (UniProt O00468) | -0.038 (inactive) |
| APOH (UniProt P02749) | -0.051 (inactive) |
| ATF1 (UniProt P18846) | -0.014 (inactive) |
| ADH5 (UniProt P11766) | -0.023 (inactive) |
| BRK1 isoform 2 (UniProt Q8WUW1) | -0.055 (inactive) |
| AP2B1 isoform 2 (UniProt P63010) | 0.03 (inactive) |
| BSCL2 isoform 4 (UniProt Q96G97) | 0.027 (inactive) |
| AKR1C2 (UniProt P52895) | 0.057 (inactive) |

| Target | log2 fold change |
| --- | --- |
| AP2A2 isoform 2 (UniProt O94973) | 0.048 (inactive) |
| ACBD6 (UniProt Q9BR61) | -0.072 (inactive) |
| ANXA5 (UniProt P08758) | 0.021 (inactive) |
| ALDH9A1 isoform 3 (UniProt P49189) | -0.019 (inactive) |
| ATP1A4 (UniProt Q13733) | 0.036 (inactive) |
| ACP1 isoform 2 (UniProt P24666) | 0.028 (inactive) |
| APPL1 (UniProt Q9UKG1) | -0.025 (inactive) |
| ACSL1 (UniProt P33121) | 0.001 (inactive) |
| AKT2 (UniProt P31751) | 0.009 (inactive) |
| AHSA1 (UniProt O95433) | -0.024 (inactive) |
| APOB (UniProt P04114) | 0.034 (inactive) |
| AUH (UniProt Q13825) | -0.042 (inactive) |
| BST2 (UniProt Q10589) | 0.068 (inactive) |
| ATP6V1C1 (UniProt P21283) | -0.002 (inactive) |
| ALDH9A1 (UniProt P49189) | 0.098 (inactive) |
| AAMP (UniProt Q13685) | -0.032 (inactive) |
| ADD1 isoform 3 (UniProt P35611) | -0.014 (inactive) |
| AKT1 (UniProt P31749) | 0.042 (inactive) |
